Measured values taken from ChEMBL document CHEMBL1157539, “Thousands of chemical starting points for antimalarial lead identification” (Nature, 2010).
Several values for one entry are separate records, joined by “and”; a condition that tells them apart may be missing. Equal entries are not always repeated.

Key:
Format in all cases: functional
Plasmodium falciparum [1] = test: GSK_TCMDC: Inhibition of Plasmodium falciparum 3D7 in whole red blood cells, using parasite LDH activity as an index of growth. Test compounds present at 2uM
Plasmodium falciparum [2] = test: GSK_TCMDC: Inhibition of Plasmodium falciparum Dd2 in whole red blood cells, using parasite LDH activity as an index of growth. Test compounds present at 2uM
HepG2 = test: GSK_TCMDC: Percent inhibition of human HepG2 cell line. Test compounds present at 10uM.

Compound	Inhibition (Plasmodium falciparum [1])	Inhibition (Plasmodium falciparum [2])	Inhibition (HepG2)
COC(=O)/C=C/c1ccc(CC(C)NCC(O)c2cccc(C(F)(F)F)c2)cc1.Cl (stereo unspecified)	97%	93%	41%
Cc1cc(N)nc2cc(CNCCc3ccccc3Br)ccc12.Cl	100%	93%	47%
Cc1cc(O)cc2c(C3CCN(CC4CCN(C(=O)/C=C/c5ccc(Cl)c(Cl)c5)CC4)CC3)c[nH]c12	100%	100%	33%
O=C(O)/C=C\C(=O)O.OC1(c2ccc(Cl)c(C(F)(F)F)c2)CCN(CCOC2c3ccccc3CSc3ccc(Cl)cc32)CC1 (stereo unspecified)	95%	58%	3%
COC(=O)/C=C/c1ccc(CC(C)NCC(O)c2cccc(Br)c2)cc1 (stereo unspecified)	97%	93%	2%
Br.CC(Cc1ccc(SC(C)(C)C)cc1)NCC(O)c1cccc(Cl)c1 (stereo unspecified)	99%	99%	14%
CC(=O)N(Cc1cccc(-c2cccc(CNCCc3ccccc3)c2)c1)C1CCN(Cc2ccccc2)CC1.O=C(O)C(F)(F)F	100%	57%	22%
O=C(NC1CCC(CN2CCC(c3c[nH]c4ccccc34)CC2)CC1)c1cc(-c2ccccc2Cl)oc1C(F)(F)F (stereo unspecified)	99%	7%	24%
Cc1[nH]c2cc(Cl)ccc2c1C1=CCN(CCCCC2(C)C(=O)Nc3ccccc32)CC1 (stereo unspecified)	94%	90%	0%
N#Cc1ccc(N(CC(=O)NCCc2ccccc2)CC2CC2)c2ccccc12.O=C(O)C(F)(F)F	99%	48%	0%
COc1ccc(NC(=S)NC(NC(=O)CF)C(Cl)(Cl)Cl)cc1[N+](=O)[O-] (stereo unspecified)	97%	0%	66%
Cn1nc(-c2ccc(S(=O)(=O)N3CCC(CN4CCC(c5c[nH]c6ccccc56)CC4)CC3)s2)cc1C(F)(F)F	93%	48%	16%
CN1C2CCC1c1cc(NC(=O)c3cc(-c4ccc(Cl)cc4)cs3)ccc12.O=C(O)C(F)(F)F (stereo unspecified)	90%	35%	62%
O=C(/C=C/c1ccc([N+](=O)[O-])cc1)NC1CCC(CN2CCC(c3c[nH]c4ccccc34)CC2)CC1 (stereo unspecified)	100%	61% and 81%	30% and 34%
NC(=O)c1ccc2[nH]cc(C3CCN(CC4CCC(NC(=O)/C=C/c5ccc(Cl)c(Cl)c5)CC4)CC3)c2c1 (stereo unspecified)	100%	26% and 32%	0% and 11%
Cc1csc(NC2=NCCN2)n1.Cl	99%	1%	10%
Cc1c(C)c2c(c(C)c1O)CC[C@@](C)(C(=O)N1CCC(CN3CCC(c4c[nH]c5ccccc45)CC3)CC1)O2	98%	90%	21%
CCC1(C)CC(CCNCc2ccccc2O)(c2ccc(F)cc2)CCO1 (stereo unspecified)	98%	32%	20%
O=C(/C=C/c1ccc(Cl)c(Cl)c1)NC1CCC(N2CCC(c3c[nH]c4ccc(O)cc34)CC2)CC1 (stereo unspecified)	97%	16%	10%
N#Cc1c(Cl)cccc1Oc1ccc(S(=O)(=O)NC2CCC(CN3CCC(c4c[nH]c5ccccc45)CC3)CC2)cc1 (stereo unspecified)	85% and 100%	36% and 16%	31% and 29%
Cc1csc(-c2ccc3[nH]cc(C4=CCN(C)CC4)c3c2)n1	93%	78%	10%

Compound	Inhibition (Plasmodium falciparum [1])	Inhibition (Plasmodium falciparum [2])	Inhibition (HepG2)
CCCCCC(C)C(C)c1cc(O)c2c(c1)OC(C)(C)c1cnccc1-2.Cl (stereo unspecified)	94%	74%	7%
CC[C@H]1CN2CC[C@@H]1C[C@H]2[C@H](O)c1cc(N2CCC(O)(c3ccc(Cl)cc3)CC2)nc2ccc(OC)cc12	100%	98%	21%
CC[C@H]1CN2CC[C@H]1C[C@H]2[C@H](O)c1ccnc2ccc(O)cc12.Cl	99%	2%	11%
Cl.N[C@@H](CCN1CCC(c2cccc(O)c2)CC1)Cc1ccc(F)c(F)c1	92%	0%	25%
Cl.c1ccc2c(NCCCCCCNc3c4c(nc5ccccc35)CCCC4)c3c(nc2c1)CCCC3	100%	51%	90%
O=C(/C=C/c1cc([N+](=O)[O-])ccc1Cl)NC1CCC(CN2CCC(c3c[nH]c4ccccc34)CC2)CC1 (stereo unspecified)	100%	94%	21%
CC[C@H]1CN2CC[C@H]1C[C@H]2[C@H](O)c1cc(-c2ccc(OC(F)(F)F)cc2)nc2ccc(OC)cc12.Cl	98%	99%	24%
Cl.c1ccc2c(NCCCCCCCCCNc3c4ccccc4nc4ccccc34)c3ccccc3nc2c1	100%	95%	99%
CC(C)(C)c1cc(/C=C/C(=O)NC2CCC(CN3CCC(c4c[nH]c5ccccc45)CC3)CC2)cc(C(C)(C)C)c1O (stereo unspecified)	100%	100%	98% and 99%
Cl.N#Cc1c(F)cc(N2CCC(NCC[C@H](N)Cc3ccc(F)c(F)c3)CC2)cc1F	100%	26%	70%
O=C(/C=C/c1cc(C(F)(F)F)ccc1F)N1CCC(CN2CCC(c3c[nH]c4ccccc34)CC2)CC1	96%	14%	22%
COc1cc2c(c(OC)c1OC)C[C@H]1c3c(cc4c(c3-2)OCO4)CCN1C	84%	30%	7%
COc1cc(NCCCNC(=O)c2cn(Cc3ccccc3)c3ccccc23)nc2ccccc12	100%	66%	13%
CC(=O)C1(c2ccccc2)CCN(CCC2(c3ccc(Cl)c(Cl)c3)CN(C(=O)C3CCCCC3)CCO2)CC1 (stereo unspecified)	100%	99%	3%
CC(Cc1ccc(S(=O)(=O)N(C(C)C)C(C)C)cc1)NCC(O)c1cccc(C(F)(F)F)c1.Cl (stereo unspecified)	96%	93%	21%
O=C(C=Cc1ccccc1Br)NC1CCC(CN2CCC(c3c[nH]c4ccccc34)CC2)CC1 (stereo unspecified)	100%	57% and 32%	36% and 43%
CC(C)CNCc1cccc(-c2ccc(CN(C(=O)c3cccs3)C3CCN(Cc4ccccc4)CC3)cc2)c1.O=C(O)C(F)(F)F	85%	40%	22%
O.Oc1cccc(C2CCCN(CCc3c[nH]c4ccccc34)C2)c1 (stereo unspecified)	93%	40%	0%
Cc1cc(CN2CCN(CCOC(c3ccccc3)c3ccccc3)CC2)ccc1O	97%	96%	9%
O=C(/C=C/C=C/c1ccccc1)NC1CCC(CN2CCC(c3c[nH]c4ccccc34)CC2)CC1 (stereo unspecified)	100%	66%	49%
CCOc1ccc(-c2nc3cc(-c4nc5cc(N6CCN(C)CC6)ccc5[nH]4)ccc3[nH]2)cc1.Cl.O	100%	99%	16%
